# Measured values as given in PubChem BioAssay (NCI).
# “And” between values parts separate entries of the source, which are not always exact repeats. Equal values may be shown once. About 83,000 compounds went through this panel and 20% of them were active in at least one assay; those are over-represented in the sample as a whole.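 Interpretation: 100, growth as untreated; towards 0, rising growth inhibition; 0, no net growth; 0 to -100, cell death. Compounds scoring below 10 were considered active.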 The source made the active and inactive calls.
# Test system: MDA-MB-468 breast
# Test: NCI-60 one-dose screen, 48 h (100 = growth as untreated, 0 = no growth, -100 = all killed)
# Conditions: 10 µM unless noted
row,SMILES,growth
1,COC(=O)[C@@]12CC[C@@H](C)[C@]3(C[C@@H](c4ccoc4)OC3=O)[C@H]1CC[C@@H]1O[C@@]12C,106% (inactive)
2,CC(c1ccc(-n2cccn2)cc1)c1cnc(N2CCc3ccc(C(N)=O)cc3C2)s1 (stereo not drawn),30.1% (inactive)
3,COC(=O)CCCCCCCCC1(C)C=CC(C(C)O)=CC1 (stereo not drawn),107% (inactive)
4,CC(=O)Nc1cccc(-n2cnc3cc(-c4ccc(O)cc4)ccc32)c1,-0.935% (active)
5,C=CCn1c(SCC(=O)c2ccc(Br)cc2)nnc1-c1c[nH]c2ccccc12,86.9% (inactive)
6,COc1ccc(/C=C/C(=O)c2cc(O)ccc2O)cc1,71.2% (inactive)
7,Cc1ccc(-c2[nH][nH]c(=O)c2-c2nc3ccccc3s2)cc1,98.1% (inactive)
8,CNCCCn1c2c(c3ccc(Cl)cc3c1=O)C(=O)c1cc(OC)cnc1-2,67.2% (inactive)
9,CC(Sc1nc2sc3c(c2c(=O)n1-c1ccc(Cl)cc1)CCCC3)C(=O)Nc1nc(-c2ccc(Br)cc2)cs1 (stereo not drawn),105% (inactive)
10,CC(=O)OC[C@H]1O[C@@H](n2c(=O)cc(N)[nH]c2=O)C(OC(C)=O)[C@@H]1OC(C)=O (stereo partly drawn),98.8% (inactive)
11,CCCCCCCOc1cccc(/C=C2\N=C3SCCCN3C2=O)c1,89.2% (inactive)
12,CCOC(=O)c1ccc(N=Cc2sc(=O)[nH]c2O)cc1,98.6% (inactive)
13,C=C(C=O)[C@@H]1CC[C@]2(C)[C@H](C(=O)C=C3[C@H]4C[C@](C)(C(=O)OC)CC[C@]4(C)CC[C@]32C)[C@@]1(C)CCC#N,80.2% (inactive)
14,Nc1ncnc2c1N=C(c1ccc3c(c1)OCO3)CC(c1cccc(Nc3ccnc4cc(C(F)(F)F)ccc34)c1)N2 (stereo not drawn),86.6% (inactive)
15,Cc1cscc(C)c1=S,72.3% (inactive)
16,CCCCCCCC/C=C\CCCCCCCCOc1ccc(CC(=O)NCC[N+]2(C)CCOCC2)cc1,43.9% (inactive)
17,CC(=O)C1CCCCC1,102% (inactive)
18,C=CCCC1(C)NC(=O)NC1=O (stereo not drawn),99.3% (inactive)
19,Oc1ccc(Br)cc1/C=N/NC(=S)NC12CC3CC(CC(C3)C1)C2,46.8% (inactive)
20,CCOC(=O)C#Cc1c(CC(=O)OCC)nnn1[C@H]1O[C@@H](CO)[C@@H]2OC(C)(C)O[C@@H]21,10.6% (inactive)
21,Cc1cnc(Nc2ccc(N3CCN(C)CC3)cc2)nc1Nc1ccc(Cl)c(NS(=O)(=O)C(C)(C)C)c1,14.9% (inactive)

row,SMILES,growth
1,CCCCCCCCCCCCCCCCNC(=O)OC(C)C,36.1% (inactive)
2,CCOC(=O)Nc1nc2ccc(SCC(C)C)cc2s1,2.1% (active)
3,CN1CCc2c(sc3ncnc(N/N=C/c4ccc(Cl)c(Cl)c4)c23)C1,-26.6% (active)
4,CC(O)CN(CC(C)O)N(CC(C)O)CC(C)O (stereo not drawn),105% (inactive)
5,CC(C)(C)c1cc(C(=O)Nc2ccccc2C(=O)NCCN)cc(C(C)(C)C)c1,-76.7% (active)
6,Oc1c(Cl)cc(Cl)c2ccc(Cn3cc(-c4cc(F)cc(F)c4)nn3)nc12,38.2% (inactive)
7,O=C(Nc1ccc(Cl)cc1)c1cc2cc(F)ccc2cc1O,-1.3% (active)
8,O=C1C=C[C@]2(C[C@@H](c3cccc(C(F)(F)F)c3)O[C@@H](c3cccc(C(F)(F)F)c3)O2)O1,-48.8% (active)
9,CCCCc1nc(Cl)c(CO)n1Cc1ccc(-c2ccccc2-c2nn[nH]n2)cc1,96.4% (inactive)
10,Cc1ccccc1NC(=O)CN(C)C,107% (inactive)
11,Nc1ncc(-c2ccc3ncnc(N4CCc5cc(F)c(Cl)cc54)c3c2)cn1,15.8% (inactive) and -64% (active)
12,COc1ccc(Cn2cc3c(c2-c2ccccc2)CCc2cnoc2-3)cc1,55.2% (inactive)
13,Nc1ccc(C2=NN(C(=O)c3cc(-c4ccc(Cl)cc4)nc4ccccc34)C(c3ccc(Cl)cc3)C2)cc1 (stereo not drawn),7.85% (active)
14,CC1=C(SCC(=O)OCCCCCC(C)C)C(=O)c2ccccc2C1=O,65.5% (inactive)
15,c1ccc2[nH]c(-c3ccc(Nc4nc(N5CCCCC5)nc(N5CCOCC5)n4)cc3)nc2c1,-3.66% (active)
16,Nc1[nH]c(=S)nc2oc(-c3ccccc3)c(-c3ccccc3)c12,98.8% (inactive)
17,Cc1ccccc1COc1ccc(-c2ccnn2-c2ccc(Cl)cc2)cc1,41.1% (inactive)
18,COc1ccc(-c2cc(-c3cc(OC)ccc3OC)nc(SCC(=O)c3ccccc3)c2C#N)cc1,106% (inactive)
19,COc1ccccc1-n1cc(C#N)c(N)c1C(=O)c1ccc(Cl)cc1,51.6% (inactive)
20,COC(=O)C(C(=O)OC)C(Br)C(Br)C(Br)c1ccccc1 (stereo not drawn),36.7% (inactive)
21,COc1ccc(-c2csc3c2-n2cccc2C3=O)cc1O,-5.84% (active)

row,SMILES,growth
1,Cc1ccc2cnc(N)c(C#Cc3cncc(C(=O)Nc4ccc(CN5CCN(C)CC5)c(C(F)(F)F)c4)c3)c2c1,-87.1% (active)
2,COc1cnc2c(c1)C(=O)c1c-2n(CCCNC(C)C)c(=O)c2cc(F)ccc12,-63.6% (active)
3,Cc1cc(C)c(-c2cc(O)c(-c3c(C)cc(C)cc3C)cc2O)c(C)c1,4.15% (active)
4,CCOC(=O)/C=C\C(=O)NC(N)=O,88.6% (inactive)
5,CCN1C(=O)/C(=C/C(=O)OC)S/C1=N\NC(=O)c1cc2ccc1/C=C\c1ccc(cc1)/C=C\2,87.3% (inactive)
6,CC(C)=CCC[C@](C)(O)[C@H]1CC[C@]2(C)[C@@H]1CC[C@@H]1[C@@]3(C)CCC(NC(=O)c4ccccc4C(=O)O)C(C)(C)[C@@H]3CC[C@]12C (stereo partly drawn),89.4% (inactive)
7,CCCCN(CCCC)c1ccc(C(=N)c2ccc(N(C)C)cc2)cc1,-76.5% (active)
8,CC(C)(C)c1nn(-c2ccccc2)c2c1CC1(CN2Cc2ccc3c(c2)OCO3)C(=O)c2ccccc2C1=O,111% (inactive)
9,Fc1ccc(CNCCNc2ncnc3c2cnn3-c2ccccc2)cc1,81.4% (inactive)
10,N=C(N)c1ccc(-c2ccc(-c3ccc(Cl)c(Cl)c3)s2)nc1,-65.4% (active)
11,CCOC(=O)C1=C(C)Nc2nnc(Nc3ccccc3)n2C1c1ccccc1 (stereo not drawn),68.4% (inactive)
12,COc1cc(C(=O)C[n+]2ccc3ccccc3c2)cc(OC)c1OC,98.3% (inactive)
13,O=C(/C=C/c1ccc(Cl)cc1)c1ccc(NC(=O)N2CCN(c3cc4c(cc3F)c(=O)c(C(=O)O)cn4C3CC3)CC2)cc1,96.6% (inactive)
14,C=CCn1c2ccccc2c2c3c(c4c5ccccc5n(CC=C)c4c21)C(=O)N(O)C3=O,24% (inactive)
15,COc1ccc(OC)c([C@H]2c3[nH]c4ccccc4c3C[C@H]3C(=O)N(CCCCCCC(=O)NO)CC(=O)N23)c1,74.9% (inactive)
16,Cc1csc(NC(c2ccccc2)c2c(C)nc3ccccn23)n1 (stereo not drawn),100% (inactive)
17,Cc1cccc(C)c1NC(=O)CSC(=S)N1CCCCC1,110% (inactive)
18,CN(C)CCNc1cc(-c2ccccc2)nc2ccccc12,-33.3% (active)
19,COc1cc(-c2nc3ccccc3[nH]2)ccc1OCc1nnc(-c2ccc(Br)cc2)o1,80.5% (inactive)
20,CC(C(C(=O)N1CCCCC1)N1CCCCC1)N1CCCCC1 (stereo not drawn),115% (inactive)
21,c1ccc2c[n+](Cc3ccc4ccccc4n3)ccc2c1,-0.701% (active)

row,SMILES,growth
1,Nc1cc(F)ccc1[N+](=O)[O-],100% (inactive)
2,Cn1ccc2c1CC1CN(Cc3ccco3)C(=O)C1C2C(=O)O (stereo not drawn),104% (inactive)
3,NS(=O)(=O)c1ccc(CCN2C(=O)/C(=C\c3ccc(Cl)cc3)C=C2c2ccc3ccccc3c2)cc1,91% (inactive)
4,CC[C@]12C=CCN3CC[C@]4(C(=C(C(=O)OC)C1)Nc1cc5c(cc14)[C@@H]1[C@H](O5)[C@@H](O)[C@@]4(CC)CC(C(=O)OC)=C5Nc6cc(O)ccc6[C@@]56CCN1C46)C32 (stereo partly drawn),-51% (active)
5,COc1cc(/C=C2\COc3ccc(O)c(O)c3C2=O)cc(OC)c1,-0.854% (active)
6,COc1ccc(Nc2nc(Nc3cc(C)[nH]n3)c3cc(OC)c(OC)cc3n2)cc1,-69.9% [20 µM] (active)
7,COc1ccc(OC)c(/C=C/c2nnc(Nc3ccccc3)o2)c1,103% (inactive)
8,COc1ccc(Nc2cc(NC(=O)CNc3cc(OC)c(Cl)c(OC)c3Cl)ncn2)cc1,80.8% (inactive)
9,C=CC1=C(C(=O)O)N2C(=O)[C@@H](NC(=O)/C(=N\O)c3csc(N)n3)[C@H]2SC1 (stereo in doubt),96.1% (inactive)
10,COC(=O)c1ccc(CSc2nnc(-c3c(C)nc4ccc(C)cn34)o2)cc1,93.2% (inactive)
11,COc1cc2[nH]c(C(=O)c3cc(OC)c(OC)c(OC)c3)c(N)c2cc1C#CC1CC1,23.4% (inactive)
12,N#Cc1c2ncccc2c2nnc3cc(Cl)c(Cl)cc3n12,21.7% (inactive)
13,CCCCCCCC(=O)SCC/C=C/[C@@H]1CC(=O)NCc2nc(co2)C2=N[C@@](C)(CS2)C(=O)N[C@@H](C(C)C)C(=O)O1,-0.758% (active)
14,Cc1cc(=O)oc2cc(OC(=O)N3CCN(C)CC3)ccc12,107% (inactive)
15,Cc1ccc(NC(=S)N/C=C(\c2ccccc2)S(=O)Cc2ccccc2)c(C)c1 (stereo not drawn),100% (inactive)
16,CS(=O)(=O)c1nccc(-c2c(-c3cccc(OCCN4CCOCC4)c3)nc3sccn23)n1,37.6% (inactive)
17,O=C(Nc1cccc(-n2cc(-c3ccncc3)c(-c3ccc(O)c(Cl)c3)n2)c1)Nc1ccc(Cl)c(Cl)c1,27.3% (inactive)
18,COc1nc(OC)nc(-c2cc(-c3cc(OC)c(OC)c(OC)c3)no2)n1,104% (inactive)
19,O=C1c2c(c3c4cc(Br)ccc4[nH]c3c3ccc4ccccc4c23)C(=O)N1CCN1CCCCC1,15% (inactive)
20,c1ccc(OCC[P+](c2ccccc2)(c2ccccc2)c2ccccc2)cc1,-18.1% (active)
